This note sets out measurements from PubChem BioAssay AID686979 (National Center for Advancing Translational Sciences (NCATS), 2013).

The campaign covered roughly 420,000 compounds. About 50,000 (12%) were called active. Not shown: some 26% with an inconclusive outcome. Calls come from the whole dose curve; as a rule, active = well fitted inhibition curve with a large enough effect; inconclusive = small, poorly fitted or top-dose-only effect; inactive = flat fitted curve, though single readings scatter. The list comes from a sample in which actives are over-represented; it also holds similar structures and randomly drawn compounds. A call without a number means that no potency is given here.
Potency is the fitted concentration of half-maximal effect.

A short description of the assay: qHTS for Inhibitors of human tyrosyl-DNA phosphodiesterase 1 (TDP1): qHTS in cells in presence of CPT. Note: nearly all actives have a fitted effect of over 55% in size. The note with it: chicken DT40 Tdp1-/-;hTDP1 cells + 20 nM CPT, ATP luminescence, 48 h; series mostly up to 46.2 µM. An outline of the steps: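 Chicken DT40 Tdp1-/- cells complemented with human TDP1, 400 cells/well, exposed to compounds plus 20 nM camptothecin for at least 48 h at 37 C; viability read as ATP content by CellTiter-Glo luminescence.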
(In general: qHTS replaces the single test concentration by a dilution series.)
Take `Cn1cnc([N+](=O)[O-])c1Sc1n[nH]c(N)n1`: the Potency result is “inactive”. Next, `CN(C)c1ccc(CNC23CN4CN(CN(C4)C2)C3)cc1`: 8.2 µM (active); `OCCN1CCN(c2nnc(-c3ccccc3)c3ccccc23)CC1`: “inactive”; `COc1ccc(CN(C)C(=O)Cc2ccsc2)c(OC)c1OC`: “inactive”. Next, `O=c1[nH]c(-c2ccccc2)c(-c2ccccc2)[nH]1`: “inactive”; `CC(C)CC(NS(=O)(=O)c1ccc2c(c1)oc(=O)n2C)C(=O)NCc1ccccc1Cl` (stereo unspecified): “inactive”. Consider `CCC1C(=O)c2ccccc2N(C)C1=O` (stereo unspecified), for which the Potency result was “inactive”. Next, `COc1ccc(C(=O)Nc2ccccc2C(=O)N/N=C/c2ccc(O)c(OC)c2)cc1`: 16.4 µM (active); `NC(=O)C1CCN(C(=O)c2ccc(F)c(S(=O)(=O)N3CCOCC3)c2)CC1`: “inactive”; `CC(OC(=O)CN1C(=O)C2CCCCC2C1=O)C(=O)Nc1ncc(Cl)cc1Cl` (stereo unspecified): “inactive”. Next, `Nc1cc(N2CCCCCC2)c2nonc2c1[N+](=O)[O-]`: “inactive”; `CCCCNC(=O)N(O)C1N(/N=C/c2ccc(N(C)C)cc2)C(=S)SC1(C)C` (stereo unspecified): “inactive”. Next, `COc1cc(NC(=O)CCn2nc(C)cc2C)cc(OC)c1OC`: “inactive”; `Cc1ccc(C(=O)N(CC(=O)NC2CCCC2)c2ccc(F)cc2)s1`: “inactive”; `Cn1c(=N)n(CC(O)c2ccccc2)c2ccccc21` (stereo unspecified): “inactive”. With `COc1cccc(Nc2nc3ccccc3c3nncn23)c1`, the Potency is 16.4 µM (active). Next, `COc1cc(/C=C/C(=O)Nc2ccc(OC)c(S(=O)(=O)N3CCOCC3)c2)ccc1OCC#N`: “inactive”; `Cc1noc(C)c1S(=O)(=O)Nc1cc(C(F)(F)F)ccc1N1CCOCC1`: “inactive”. Consider `C(#CCN1CCOCC1)CCCN1CCOCC1`, for which the Potency result is “inactive”. Next, `CCOC(=O)C(C)Sc1nnc(CSc2nc3nc(C)cc(C)n3n2)o1` (stereo unspecified): “inactive”. Next, `CC1CCN(C(=O)c2ccc(S(=O)(=O)Cc3cc(F)ccc3F)c([N+](=O)[O-])c2)CC1`: 6.51 µM (active).

On to `C=C1CCN([C@@H](Cc2ccccc2)C(=O)N2CCOCC2)S(=O)(=O)c2ccccc21`, for which the Potency entry is “inactive”.

In the case of `CCOc1ccc2nc(NCCNC(=O)C(C)(C)C)c(C)cc2c1`, the Potency entry is “inactive”. On to `Cc1ccc(C(=O)N2CCCC(c3ccccc3)=N2)cc1`, for which the Potency result is “inactive”. Next, `CC(C)[C@H](NC(=O)N1CCn2c1nc1ccccc12)C(=O)NC1CC1`: “inactive”; `Cc1ccc(-c2csc(NC(=O)C3=COCCO3)n2)cc1C`: 13 µM (active); `Cc1ccccc1NC(=O)CSC1=NCCN1`: “inactive”. Next, `Cc1ccc(CNC(=O)c2c(-c3ccccc3)noc2C)cc1`: “inactive”; `Cc1cc(C(=O)NC2CCN(Cc3ccccc3)CC2)n[nH]1`: “inactive”. Next, `COc1ccc2oc(C(=O)NCc3ccco3)c(C)c2c1`: “inactive”; `Cn1cc(CCC(=O)N2CCCC(C(=O)c3ccc(C(C)(C)C)cc3)C2)cn1` (stereo unspecified): 25.9 µM (active); `COc1ccc(-c2nc(SCC(=O)N3CCOCC3)n[nH]2)cc1`: “inactive”. Regarding `COc1ccc2cc(-c3nc(Cl)c4c5c(sc4n3)CC(C)CC5)c(=O)oc2c1` (stereo unspecified), the Potency result was “inactive”. Next, `CC(C)c1c(O)nc(SCCOc2ccc(Cl)cc2)[nH]c1=O`: “inactive”; `CC(=O)Nc1cc2ccc(OC(C)=O)cc2oc1=O`: “inactive”; `COC(=O)[C@H](CC(C)C)NC(=O)N1CCCCC1C` (stereo partly specified): “inactive”. Next, `Oc1ccc(/C=N/Nc2nc(-c3ccccc3F)nc3ccccc23)c(O)c1`: 5.8 µM (active); `CN(Cc1ccccc1)C(=O)c1cccc(C(=O)N(C)Cc2ccccc2)c1`: “inactive”. Next, `O=C(NC1=NCCS1)c1ccc(Cl)s1`: “inactive”; `CCOC(=O)c1sc2nc(C)nc(Nc3ccc(OC)c(OC)c3)c2c1C`: “inactive”; `O=C(Nc1ccccc1N1CCOCC1)c1ccc(OCc2cscn2)cc1`: “inactive”.

On to `C=CC[C@H](CC(=O)OC(C)(C)C)C(=O)OC[C@H]1CCCN1C(=O)[C@H](CC=C)CC(=O)N(CCO)Cc1ccccc1`, for which the Potency was 16.4 µM (active).

As to `C/C=C/C(=O)OCC(=O)Nc1ccc(F)cc1Cl`, the Potency result is “inactive”. Next, `CCCCc1nnc(NC(=O)CSc2nc(C)cc(=O)[nH]2)s1`: “inactive”; `COc1ccc(CN2CCc3nc(Nc4ccccc4)ncc3C2)c(OC)c1OC`: 16.4 µM (active). For `NC(Cc1ccc(F)cc1)c1csc(Nc2nncc3ccccc23)n1` (stereo unspecified), the Potency is 4.11 µM (active).

With `COc1ccc(/C(O)=C2\C(=O)C(=O)N(Cc3ccco3)C2c2ccc(OC)cc2OC)cc1` (stereo unspecified), the Potency is 29.1 µM (active). As for `CC(=O)c1ccc(NC(=O)CSc2nnc(NC(=O)Nc3ccccc3)s2)cc1`, the Potency result is “inactive”. Next, `CCCCC(=O)Nc1c2c(nn1-c1ccc([N+](=O)[O-])cc1)CS(=O)(=O)C2`: “inactive”; `COC(=O)C1=C(C)N(C)C(=S)NC1c1cc(OC)ccc1OC` (stereo unspecified): “inactive”. Next, `NC(=S)NN=Cc1ccc(OC(=O)COc2cc(Cl)c(Cl)cc2Cl)cn1`: 6.51 µM (active); `O=C(CN1CCCCCC1)Nc1ccc(S(=O)(=O)N2CCCCC2)cc1`: “inactive”. In the case of `Cc1cc(C)nc(N/N=C/c2ccc([N+](=O)[O-])o2)n1`, the Potency was 23.1 µM (active). Next, `CCCc1[nH]nc2c1C(c1ccc(OC(=O)c3ccco3)cc1)C(C#N)=C(N)O2` (stereo unspecified): “inactive”.

On to `COc1ccccc1N1CCN(C(=O)c2ccc(NC3=NC4CS(=O)(=O)CC4S3)cc2)CC1` (stereo unspecified), for which the Potency entry is “inactive”. As to `CC(=O)c1ccc(N2CCN(C(=O)C3CCN(S(=O)(=O)c4ccc5c(c4)CC(C)N5C(=O)C4CC4)CC3)CC2)cc1` (stereo unspecified), the Potency was 11.6 µM (active).

Regarding `Cc1c(NC(=S)NCc2ccc(F)cc2)cccc1[N+](=O)[O-]`, the Potency was 20.6 µM (active). Next, `CN1C/C(=C/c2cccs2)C(=O)/C(=C\c2cccs2)C1`: “inactive”.

As to `Cc1ccc(CNC(=O)CSC2=Nc3ccccc3C3=NC(C)C(=O)N23)cc1` (stereo unspecified), the Potency result is “inactive”. As for `CCOC(=O)CSc1nnc(CNc2ccc(F)cc2)o1`, the Potency result is “inactive”. Regarding `O=C(CCN1C(=O)C2CCCCC2C1=O)Nc1ccc(OC(F)F)cc1` (stereo unspecified), the Potency result was “inactive”. Next, `CCC(=O)N1CCc2cc(S(=O)(=O)NC(Cc3ccccc3)C(=O)NCc3ccc(C)cc3)ccc21` (stereo unspecified): “inactive”; `OC(CNC1CCCC1)COc1ccc(F)cc1` (stereo unspecified): “inactive”. With `CCOC(=O)Cc1csc(NC(=O)C(C)(C)C)n1`, the Potency result was “inactive”.

As for `CCOc1ccc(C(CC(=O)O)NC(=O)C23CC4CC(CC(C4)C2)C3)cc1OC` (stereo unspecified), the Potency result is “inactive”.

In the case of `CC(=O)Nc1ccc(S(=O)(=O)Oc2ccc(/C=N/N=C3/NC(=O)C(CC(=O)O)S3)cc2)cc1` (stereo unspecified), the Potency result was “inactive”. Next, `c1ccc(-n2nnnc2N2CCOCC2)cc1`: “inactive”; `C#CCOCCOCCOCCNc1nc(N2CCN(C(=O)C([C@@H](C)CC)n3cc(C(N)COC(=O)C(F)(F)F)nn3)CC2)nc(N2CCN(C(=O)[C@H](Cc3ccc(O)cc3)n3cc(C(N)[C@H](C)CC)nn3)CC2)n1` (stereo partly specified): “inactive”.

As to `CCCCCCCCn1c2c(c(=N)c3c1CCC3)CCCC2`, the Potency is 0.92 µM (active). Next, `CCN(CC)S(=O)(=O)c1ccc2[nH]c(=O)cc(C(=O)N(C)C3CCS(=O)(=O)C3)c2c1` (stereo unspecified): “inactive”.

Regarding `Cc1c(C)n2c(SCC(=O)N3CCCC3)nnc2[nH]c1=O`, the Potency entry is “inactive”. Next, `COc1cccc(CN(C)CC(=O)Nc2sc3c(c2C#N)CCC3)c1`: “inactive”; `CCOC(=O)N1CCN(C(=O)C2CCCN(c3ncnc4c3sc3cccc(F)c34)C2)CC1` (stereo unspecified): “inactive”. Next, `COC(=O)c1ccc(N2CCOCC2)c(NC(=O)c2ccc3c(c2)OCCO3)c1`: “inactive”; `CO[C@H]1[C@@H]2C=CO[C@@H](O[C@H]3O[C@@H](CO)[C@H](O)[C@@H](O)[C@@H]3O)[C@@H]2[C@@]2(CO)O[C@@H]12`: “inactive”; `Cc1occc(=O)c1OCc1c(Cl)cccc1Cl`: “inactive”.

Turning to `Cc1ccccc1Nc1nc(N)nc(COC(=O)CCC(=O)c2ccc(F)cc2)n1`, the Potency entry was “inactive”. Consider `CCOC(=O)C1=C(COC(=O)[C@H](C)NS(=O)(=O)c2ccccc2F)NC(=O)NC1C` (stereo partly specified), for which the Potency result is “inactive”. On to `COc1ccc(-c2cn(-c3ccc(C)cc3)c(=O)n2CC(=O)Nc2ccc(OC)c(OC)c2)cc1`, for which the Potency entry is “inactive”. `Cc1ccc2nc(-c3ccc(Br)cc3)cn2c1`: the Potency entry was “inactive”.

With `O=C(Nc1cccc([N+](=O)[O-])c1)Nn1cnnc1`, the Potency entry was “inactive”.

As for `Cc1c(NC(=O)/C=C/C(=O)O)cccc1[N+](=O)[O-]`, the Potency result is “inactive”. Next, `O=C(N=C1SC2CS(=O)(=O)CC2N1Cc1ccccc1)c1ccccc1` (stereo unspecified): “inactive”; `Cc1ccc(F)cc1NC(=O)N1CCCN(c2ccc(C(F)(F)F)cn2)CC1`: “inactive”.

Turning to `O=S1(=O)C=C(SCCN2CCCC2)c2ccccc21`, the Potency result was “inactive”. Next, `Cn1c(N2CCOCC2)c(C=O)c2ccccc21`: “inactive”. Next, `O=C(CN1CCOCC1)Nc1cccc([N+](=O)[O-])c1`: “inactive”; `COc1ccc(S(=O)(=O)N2CCC(C(=O)OCC(=O)c3ccccc3)CC2)cc1[N+](=O)[O-]`: “inactive”. Next, `CCCCCCNC(=O)O[C@H]1CN(C(=O)OC(C)C)N(C(=O)OC(C)C)[C@@H]2CN(S(=O)(=O)c3ccc(C)cc3)C[C@]12O`: 18.4 µM (active).

`O=C1Nc2ccc([N+](=O)[O-])cc2C1=Nc1cccc(CO)c1`: the Potency was 16.4 µM (active). Next, `Cc1ccc(OCc2cc(C(=O)N(C)CCn3ccnc3C)no2)cc1C`: “inactive”; `CCN(CC)CCN(C)C(c1ccnc2ccccc12)c1nnnn1-c1ccc2c(c1)OCCO2` (stereo unspecified): “inactive”. Next, `CCOC(=O)c1cc(=O)c2ccc(OCc3ccccc3)cc2o1`: “inactive”. Next, `Cc1cc(NC(=O)/C=C/C(=O)N(CC(=O)NC2CCCC2)c2ccc(F)cc2)no1`: “inactive”.

Consider `CCC(NC(=O)C1CCCC1)c1ccc(C)cc1` (stereo unspecified), for which the Potency entry was “inactive”. Next, `COc1ccc(Br)cc1S(=O)(=O)N1CCN=C1C`: “inactive”. Next, `CC(C)(C)OC(=O)N1CCC(c2c(C(=O)N3CCN(c4cccc(Cl)c4)CC3)cnn2-c2cccc(Cl)c2)CC1`: 14.6 µM (active). Next, `CCN(CC(=O)NCc1cccs1)C(=O)c1ccc(OC)c(S(=O)(=O)N2CCOCC2)c1`: “inactive”. For `CCOC(=O)C1=CCC(c2ccc(F)cc2)N(S(=O)(=O)c2ccc(C)cc2)C1` (stereo unspecified), the Potency is 16.4 µM (active). Next, `Fc1ccccc1COc1cccc2cccnc12`: “inactive”. Next, `CCCn1c(=NC(C)=O)c(C(=O)OCC)cc2c(=O)n3ccccc3nc21`: “inactive”.
